Data on 100 molecules can be found in ChEMBL document CHEMBL3988442, “University of Dundee, Small-Polar-MMV Screening Library” (2021).

Molecules are shown by their SMILES. Screen size: about 48,000 compounds; about 13,000 (27%) showed an effect of 50% or more. The list shows a part of the results.

The subject of the experiment is Wolbachia pipientis. Description: Anti-Wolbachia Cell-Based Screen. Set-up: scale not given: in the data most compounds retested in dose-response had high values. In kind it is functional. The note with it: 5 µM.
Turning to `Cc1cnn(CCNCc2ccc(OCc3csc(C)n3)cc2)c1`, the “Percent Effect” value worked out at -5.1%. Under `CCCn1ncc(C(=O)NC2CCN(CC3CCCO3)CC2)c1C` (stereo not given) stands 2.131%; under `CCCS(=O)(=O)NCc1cccnc1OCC`, -4.428%; under `Cc1c(CNC(=O)NCc2cccc(-n3cncn3)c2)cnn1C`, -0.3036%. Under `CCN1CC(C(=O)N2CC(Oc3ccccc3F)C2)CC1=O` (stereo not given) stands -11.41%. The figure for `CCN(CC)C(=O)NC(C)c1ccc(Oc2cccnc2)c(F)c1` (stereo not given) is 111%; for `Cc1ccc(F)cc1S(=O)(=O)N1C[C@@H](C)[C@@](C)(O)C1` it is -12.21%. Turning to `COCCn1ccnc1C1CCCN(C(=O)c2cccnc2SC)C1` (stereo not given), the “Percent Effect” value is -0.1241%.

With `Cc1ccc(CNCc2nnc3n2CCCC3C(F)(F)F)o1` (stereo not given), the “Percent Effect” value was determined as 18.11%.

As to `O=C(NCc1cccs1)c1nc2c(o1)CN(C(=O)c1cccnc1)C2.O=C(O)C(F)(F)F`, the “Percent Effect” value is on record as 7.988%. The figure for `O=C(Nc1cnn(CC(=O)N2CCCCO2)c1)c1ccccn1` is -7.331%; for `Cn1cc(NS(=O)(=O)c2ccc(OC(F)(F)F)cc2)ccc1=O` it is -16.2%; for `Cc1cnn(CC2CN(Cc3nc(C)c(C)o3)CCO2)c1` (stereo not given) it is 94.42%. Turning to `CC(C)c1nc(CN(C)C2CCN(CC(F)(F)F)C2)no1` (stereo not given), the “Percent Effect” value was 0.6339%. The figure for `c1cnc(N2CCN(Cn3nccc3-c3cccnc3)CC2)nc1` is 3.122%; for `CN1CC[C@H](N(C)Cc2ccccc2)C[C@H](O)C1` it is 67.42%. Under `C[C@H](CCO)NS(=O)(=O)c1ccc(Br)cn1` stands 0.586%; under `Cc1cnn(CC2CCCN2C(=O)c2c(F)cccc2Cl)c1` (stereo not given), 118.3%. The figure for `Cc1nn(C)c(C)c1-c1cnc(CC2CCNCC2)cn1` is 154.2%; for `C=C(C)COc1cccc(CN(C)C(C)c2nccs2)c1` (stereo not given) it is 12.61%. Consider `CC(C)c1cc(C(=O)N2CCOC3(CCNCC3)C2)no1.O=C(O)C(F)(F)F`, for which the “Percent Effect” value was -1.615%. Under `Cc1ccccc1C1(CNc2nnc(C)c(C)c2C#N)CCOCC1` stands 10.33%. Under `O=C(NS(=O)(=O)c1ccc(C2CCCCC2)cc1)C1COCCO1` (stereo not given) stands -16.34%.

Turning to `COc1ccc(C2CC(=O)Nc3c2nc2n3CCCC2)cc1OC` (stereo not given), the “Percent Effect” value is 9.396%.

Take `CCC(C)(NCC(=O)NC(C)C)c1nccs1` (stereo not given): the “Percent Effect” value is on record as -10.98%. The figure for `CCn1ncc2c1C(COC)CN(c1ncc(F)cn1)C2.O=C(O)C(F)(F)F.O=C(O)C(F)(F)F` (stereo not given) is 103.8%; for `Cc1nc(C)n(CC2CCCCN2CC(=O)Nc2cc(C)on2)n1` (stereo not given) it is 106.4%; for `Cc1nccn1CCN(C)c1nc(-c2cccnc2)nc2c1CCNC2` it is 2.372%. The figure for `O=C(N1CCCC1)C12CC(CN1Cc1nccs1)C2` is -16.8%.

In the case of `COC(=O)[C@@H]1C[C@H](NC(=O)Cn2c(=O)cc(C)c3ccccc32)CN1C`, the “Percent Effect” value was 0.9939%. The figure for `CC(=O)NCCCSC1CCN(c2ccccc2F)C1=O` (stereo not given) is -10.73%; for `CN(C)C(=O)N1Cc2ccccc2C2(CCNCC2)C1.Cl` it is -11%. For the molecule `CC(C(=O)NCc1ccc(F)cc1)N(C)CCN1CCOCC1` (stereo not given), the “Percent Effect” value is reported as 8.931%. The figure for `Cc1nc(C)c2c(n1)CCN(Cc1ccsc1)CC2` is 5.852%; for `COc1nccnc1N1CCN(Cc2ccc3c(c2)OCO3)C(=O)C1` it is -4.11%; for `CC(C)(C)CC(=O)N1CC[C@@H](CC(=O)O)[C@@H](CCN2CCCCC2)C1` it is -5.604%. Under `CC(C)n1nc(CN(C)C)c2c1CN(CC1CC1)CC2.O=C(O)C(F)(F)F.O=C(O)C(F)(F)F` stands -1.133%; under `CS(=O)(=O)N1CCC(Oc2ccc(C(=O)NC3CCCC3)cc2Cl)CC1`, -48.27%; under `c1cncc(-c2noc(CNC3CCCN(c4cccnn4)C3)n2)c1` (stereo not given), -17.88%.

For `CSc1ccc(OCCN2CCNC(=O)C2C)cc1` (stereo not given), the “Percent Effect” value came to 111.5%. With `COC(=O)C(O)C1CCN(CCc2ccc(C)cc2)CC1` (stereo not given), the “Percent Effect” value is -9.232%. The figure for `CN(C)C(=O)N1CCCC2(CCN(c3ccsc3)C2=O)C1` (stereo not given) is -73.81%; for `COc1ccc(F)c(NCC(C)(C)S(C)(=O)=O)c1` it is 34.79%.

As for `Cc1ccccc1C(=O)N1CC2(COC(C)(C)OC2)C1`, the “Percent Effect” value is given as -1.566%. `Cc1ccnn1CCC(=O)N1CCCC[C@@]2(C)[C@@H]1CCC(=O)N2C`: the “Percent Effect” value is 76.68%. The figure for `c1ccc2c(N3CCCC3Cn3cccn3)ncnc2c1` (stereo not given) is -8.877%; for `CC(O)CN1CCN(C(=O)c2ccc(CN(C)C)cc2)CC1` (stereo not given) it is 105.8%.

Consider `O=C1CO[C@@H]2CN(S(=O)(=O)c3ccc(F)cc3)C[C@H]2N1`, for which the “Percent Effect” value is listed as 87.78%.

Turning to `CCCn1nccc1C(=O)N1CCCC(C(=O)CCc2ccccc2)C1` (stereo not given), the “Percent Effect” value is 3.228%. Under `Cc1cc(-c2cc(N)c(=O)n(CC(=O)N3CCCC(C)C3)n2)c(C)o1` (stereo not given) stands 135.5%; under `N#CC(NC(=O)CS(=O)(=O)C1CCCC1)c1ccc(F)cc1F` (stereo not given), 10.46%; under `CNC(=O)[C@@H](c1ccccc1F)N1CCC[C@H]1C(=O)NC1CCCC1.Cl`, 0.555%.

On to `COCC(=O)NC1CC2(CCN(CCN(C)C)CC2)c2ccccc21` (stereo not given), for which the “Percent Effect” value amounted to 87.88%. For the molecule `O=C(NC[C@H]1OC[C@@H](NCc2ccccn2)[C@@H]1O)c1ccncc1`, the “Percent Effect” value is on record as -10.69%. Under `Cc1ccsc1CNc1ccccc1C(=O)N1CCNC(=O)C1` stands 4.147%; under `CN(C)CCCNCC1CCOC(C)(C)C1` (stereo not given), 84.35%; under `O=C(NC1CC1)C1CCN(c2cccc(C(F)(F)F)n2)CC1`, -5.657%.

As to `Cc1nn(-c2ccccc2)c2c1C(c1ccc(C(=O)O)cc1)CC(=O)N2` (stereo not given), the “Percent Effect” value turned out to be -3.155%. The figure for `CCc1cc(C(=O)N2CCC3(CCCN(CCOC)C3=O)C2)cs1` (stereo not given) is -4.642%; for `Cc1nc(-c2ccsc2)sc1C(=O)N1CCn2c(C)nnc2C1` it is -8.635%. For `COc1ccc(-n2c(SCC(=O)O)nnc2-c2cn[nH]c2)cc1`, the “Percent Effect” value was -10.86%. Under `CCn1cc(CN2CCCN(C(=O)CCCn3cncn3)CC2)cn1` stands 2.568%; under `C=C(C)COc1cccc(C(=O)N2CCC3(CC2)CN(C)CCN3C)c1`, -0.7727%. Take `O=C(O)c1cccc(CN2CCCC(Cc3ccn[nH]3)C2)c1` (stereo not given): the “Percent Effect” value stood at 127.8%. Under `Cc1nccn1C1CCCN(C(=O)c2ccc3c(c2)nc(C)n3C)C1` (stereo not given) stands 109.3%; under `Cn1ccnc1-c1ccccc1C(=O)N1CCc2c(nc(N)[nH]c2=O)C1`, 1.911%; under `CCn1nc(C)c(NC(=O)C(C)C)c1C`, -2.093%. Consider `CCn1ccnc1CN1CCC(Oc2cccc(F)c2)(C(=O)O)CC1`, for which the “Percent Effect” value is -6.452%. For the molecule `CCn1nc(C)cc1C(=O)N1CCCN(CCCc2ccccc2)CC1`, the “Percent Effect” value is listed as 0.5946%. Under `COCCC(=O)N1CCN(CC2CC2)c2nc(C)ccc2C1.O=C(O)C(F)(F)F` stands -15.14%.

Turning to `O=C(Nc1ccccc1)C1CN(C(=O)c2cccs2)CC12CCOCC2` (stereo not given), the “Percent Effect” value is recorded as -0.3117%.

With `CS(=O)(=O)N1Cc2ccccc2CC2(CCN(Cc3ccccc3)C2)C1` (stereo not given), the “Percent Effect” value was 126.9%. Under `CN(C)CCOCc1nnc2n1CCN(Cc1ccsc1)C2.O=C(O)C(F)(F)F.O=C(O)C(F)(F)F` stands -13.86%; under `Cc1ccc(C)c(OC2CCN(C(=O)c3ccc(C)[nH]c3=O)CC2)c1`, -1.4%; under `FC(F)(F)c1cc(C2CCN(c3cnccn3)CC2)n2ccnc2n1`, 100.9%.

With `Cc1ccc(F)c2c1N(C(=O)c1ccc(S(C)(=O)=O)cc1)CCC2`, the “Percent Effect” value was 11.45%. For `O=C(NC1CC1)N1CCOC2(CCCN(c3cccc(F)c3)C2)C1` (stereo not given), the “Percent Effect” value was -2.504%. For `Cc1nn(C)c(C)c1-c1ccnc(N(C)Cc2noc(C(C)C)n2)n1`, the “Percent Effect” value was -9.96%. The figure for `Cc1nsc(N2CCN(C(=O)Nc3cccc(F)c3)CC2)n1` is -8.293%.

As to `CN(C)CCNC(=O)c1cc(-c2cnc(N(C)C)nc2)cn1CC1CC1`, the “Percent Effect” value turned out to be 102.4%. For `CN1C[C@@H](C(=O)NCC(F)(F)F)[C@@]2(CCc3ccccc3C(=O)N2)C1`, the “Percent Effect” value was 103.7%. Under `O=C(CCc1cccc(F)c1F)N1CCCC(n2cncn2)C1` (stereo not given) stands 102.1%; under `CCc1cc(C(=O)N2CCc3nc4c(C)csc4c(=O)n3CC2)on1`, 101.2%; under `Cc1cc(-c2nn(C)c(Cl)c2CN2CCC3(CC2)[C@H](O)C[C@@H]3O)no1`, 0.9032%. The figure for `COCCN1CCC(NCc2cc(F)ccc2F)C1` (stereo not given) is 105%; for `Cc1ccc(C(C(=O)N2CCN(C(=O)c3ccc[nH]3)CC2)N(C)C)cc1` (stereo not given) it is 1.987%; for `CC(=O)NCC(=O)N1CCc2nc(C)nc(C)c2CC1` it is -10.4%.

`CCc1cc(N(C)CCc2noc(C)n2)nc(N2CCOCC2)n1`: the “Percent Effect” value is -13.53%. The figure for `CCOc1ccc(C(=O)N(C)C)cc1NC(=O)c1ccsc1` is 9.824%; for `CC(=O)NCC(=O)NCC1(O)CCN(c2cnccn2)C1` (stereo not given) it is 78.54%.

Turning to `CCN1C(=O)CC[C@@H]2N(C(=O)CCn3nccc3C)CCCC[C@@]21C`, the “Percent Effect” value was found to be 96.02%. Under `O=C(O)C(F)(F)F.O=C(O)C(F)(F)F.O=c1ccc2c(n1Cc1cccnc1)CCN(C1CCOC1)CC2` (stereo not given) stands 2.129%. Under `O=C(c1ccc(Cl)cc1)N1CCC2(C1)C(=O)Nc1ccccc12` (stereo not given) stands 123%.

Turning to `Nc1nc2nc(C3CCCN(C(=O)c4cscn4)C3)ccc2s1` (stereo not given), the “Percent Effect” value is -1.798%. Under `Cc1ccc(N2CC[C@H]3OCC[C@@]3(C(=O)N(C)C)C2)nn1` stands 116.6%. On to `Cc1nc2cc(C(=O)N3CCCC(n4cncn4)C3)ccc2n1C` (stereo not given), for which the “Percent Effect” value is -4.268%. In the case of `CCNc1cc2c(nn1)CCN(C(=O)c1ccc(CNC(C)=O)o1)C2`, the “Percent Effect” value was -5.342%. For `COc1ccc(OC)c2c(C)cc(N(C)CCCO)nc12`, the “Percent Effect” value is given as 19.89%. Turning to `O=C(NCCC(=O)N1CCCCCCC1)c1ccoc1`, the “Percent Effect” value is reported as 130.7%.

With `Cc1nn(C)cc1CNC(=O)c1cn(CCC2CCCCN2)nn1` (stereo not given), the “Percent Effect” value turned out to be 3.544%.
